High-throughput results: PubChem, National Center for Advancing Translational Sciences (NCATS)
Vaccinia mCherry = inhibitors of vaccinia virus infection (mCherry reporter signal); Potency, µM (doses to about 36.5 µM), for the others: at the highest dose activity change, negative = inhibition, most hits filed as inhibitors; Vaccinia virus mCherry reporter infection, fluorescence; actives 0.63% (n = 310,000); calls by dose curve; tested in A549 cells; further: potency means the concentration at half of the fitted maximal effect; nearly all actives have a fitted effect of over 35% in size
LmPK inhibitor = blocks Leishmania mexicana pyruvate kinase activity; purified LmPK, Kinase-Glo ATP luminescence, 1 h; Potency, µM (top dose mostly 57.5 µM), without a hit: at the top dose activity change, negative = inhibition, usual class: inhibitors; actives 0.37% (n = 290,000); further: potency means the concentration at half of the fitted maximal effect
Target sequence (Q27686 whole entry, looked up): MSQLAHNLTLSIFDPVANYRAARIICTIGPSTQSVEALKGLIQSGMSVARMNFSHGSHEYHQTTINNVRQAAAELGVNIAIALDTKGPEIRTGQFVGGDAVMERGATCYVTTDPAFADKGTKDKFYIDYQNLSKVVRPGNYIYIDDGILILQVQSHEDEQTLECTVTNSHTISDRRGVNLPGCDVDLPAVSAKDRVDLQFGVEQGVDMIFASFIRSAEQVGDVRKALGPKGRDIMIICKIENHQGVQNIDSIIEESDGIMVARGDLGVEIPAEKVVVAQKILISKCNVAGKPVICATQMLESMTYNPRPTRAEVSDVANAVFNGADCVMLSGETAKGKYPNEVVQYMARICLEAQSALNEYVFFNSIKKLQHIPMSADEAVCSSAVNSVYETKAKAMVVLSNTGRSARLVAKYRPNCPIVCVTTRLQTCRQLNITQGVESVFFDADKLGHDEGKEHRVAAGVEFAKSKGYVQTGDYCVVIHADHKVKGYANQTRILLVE
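ATP generated from ADP (0.1 mM) and PEP (0.5 mM) by 0.1 nM LmPK over 1 h at room temperature (pH 7.2 imidazole buffer) was detected by coupled luciferase luminescence. Values were normalized to uninhibited and no-enzyme wells.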
TbPYK inhibitor = T. brucei pyruvate kinase inhibition | Q57TT1 | TbPYK enzyme, Kinase-Glo Plus ATP luminescence, 45 min | Potency, µM (highest dose often 76.8 µM), inactives show at the highest dose activity, negative = inhibition, most hits filed as inhibitors | actives 0.12% (n = 410,000) | AID 624173; further: potency means the concentration at half of the fitted maximal effect; nearly all actives have a fitted effect of over 50% in size
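In this concentration-response screen, enzyme-free wells defined baseline while DMSO plates tracked drift. Each reaction combined TbPYK, substrate, compound and 130 uM ADP for 45 min at room temperature. Kinase-Glo Plus luminescence gave the signal.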
Vaccinia Venus = vaccinia inhibition (Venus reporter); Potency, µM (titrated, usually from 36.5 µM), for the others: at the top dose activity change, negative = inhibition, most hits filed as inhibitors; Vaccinia virus Venus reporter expression, fluorescence; actives 0.46% (n = 330,000); AID 720580; calls by dose curve; tested in A549 cells; further: potency means the concentration at half of the fitted maximal effect; nearly all actives have a fitted effect of over 30% in size
HCMV inh = human cytomegalovirus inhibition; HFF cells, HCMV-luciferase reporter, 72 h; stronger effect = lower value; activity change, negative = inhibition, % at 57.5 µM; actives 4.5% (n = 410,000); AID 1259415; in the data active means activity change below about -60%; inconclusive means no clear call, values can overlap the other calls; inactive means above about -39%
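Cell-based, HFFs, 1000 cells/well, 16 h 37C; cpds in DMSO + HCMV-luc, MOI 1 PFU/cell; 72 h 37C; OneGlo luminescence after 5 min RT; norm. to buffer vs Salinomycin 10uM.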
* = called active by the depositor; i = inactive; ? = inconclusive; · = no result given; + = active, no number; ! = repeats disagree; [ ] = dose if it differs, or a comment. Only some compounds are listed: those with a hit (about 5% of all), similar ones and a draw of the others. Unless noted, the call rests on the fitted dose curve; in most records, active means well fitted curve in the direction sought with a large enough effect; inconclusive means small, poorly fitted or top-dose-only effect, or another doubt; inactive means no such curve, though single readings can be large; an effect the other way counts as inactive or inconclusive. On the % scale 0 is the no-effect control and ±100 the full control effect.

SMILES	Vaccinia mCherry	LmPK inhibitor	TbPYK inhibitor	Vaccinia Venus	HCMV inh
O=C(C1CCN(S(=O)(=O)N2CCC3(CC2)OCCO3)CC1)N1CCOCC1	-6.6%	1.9%	-5.0%	-6.6%	5.2
COc1cc(/C=N/N=C2/NC(=O)C(Cc3ccc(F)cc3)S2)ccc1O (stereo not given)	?	-5.9%	3.6%	-23.0%	-19.3
O=C(Nc1ccc(S(=O)(=O)N2CCc3ccccc32)cc1)c1ccco1	?	7.7%	0.6%	-20.3%	-80.7*
CN(C(=O)c1cccc(Nc2ccc(-c3ccc4c(c3)OCCO4)nn2)c1)C1CCCCC1	·	?	-11.7%	?	-93.2*
CNC(=S)N(Cc1ccc(OC)cc1)C1CC(=O)N(c2ccc(Cl)cc2)C1=O (stereo not given)	-14.9%	2.5%	-11.8%	-24.0%	-29.7
Cc1cc2nc(-c3ccc[nH]c3=O)n(Cc3ccccc3F)c2cc1C	-0.6%	5.7%	2.1%	3.6%	39.8
Cn1c(/N=C/c2c(O)ccc3ccccc23)nc2ccccc21	·	-19.6%	-6.3%	·	-84.8*
CC(C)c1onc(C(=O)NCc2cccs2)c1[N+](=O)[O-]	i	-5.2%	5.5%	-10.5%	-68.0*
COC(=O)c1cccc(S(=O)(=O)N(Cc2ccco2)Cc2cc3cc(OC)ccc3[nH]c2=O)c1	·	1.7%	-15.2%	·	12.9
S=c1[nH]nc(CCc2nc3ccccc3[nH]2)n1-c1cccc(Cl)c1	-4.9%	10µM*	?	-3.8%	-8.9
CC1=CC(C)(C)Nc2ccc(OC(=O)c3ccco3)cc21	-12.9%	-6.2%	-4.8%	85.1%	-81.8*
CC(Sc1nnc(C(F)(F)F)n1C)C(=O)Nc1ccc(S(N)(=O)=O)cc1 (stereo not given)	-14.4%[7.34 µM]	-2.9%	-9.5%	-3.2%[7.34 µM]	16.7
NC(=S)NN=Cc1nccc2ccccc12	?	·	-4.1%	?	-98.0*
COc1ccc(/C=N/Nc2ncccc2[N+](=O)[O-])c(OC)c1	-21.8%	25.1µM*	?	-11.8%	-31.5
CCCn1c(SC(C)C(=O)O)nc2ccccc21 (stereo not given)	·	-6.0%	-3.0%	·	·
Cc1ccc(S(=O)(=O)C(CNS(=O)(=O)c2ccc(F)c(C)c2)c2cccs2)cc1 (stereo not given)	-20.1%	·	-8.8%	-19.6%	-6.5
CCN1C(=O)c2ccccc2Sc2ccc(NC(=O)Nc3ccc(Br)c(C)c3)cc21	?	·	-4.6%	?	-101.6*
CCc1ccc(Nc2n[n+](-c3ccccc3)c(-c3ccc(SC)cc3)s2)cc1	-13.3%	-5.8%	-14.0%	-29.6%	-65.0*
C=C(C1=CCN(S(=O)(=O)C(C)(C)C)[C@H]1CCO)c1ccccc1	i	·	-7.3%	0.0%	-7.5
CC(C)C(=O)Nc1nnc(SCC(=O)NCc2cccs2)s1	·	-0.2%	-2.3%	·	-91.8*
CC(OC(=O)c1ccc(NC(N)=O)cc1)C(=O)Nc1ccc2c(c1)OCCO2 (stereo not given)	i	·	1.3%	-1.0%	2.8
CNC(=O)C(=O)NCCN1CCN(C(=O)c2ccc([N+](=O)[O-])cc2)CC1	-9.4%	4.8%	2.5%	-3.2%	32.8
CC(=O)Nc1ccc(S(=O)(=O)N[C@@H](C)C(=O)OCC(=O)Nc2ccc3c(c2)OCCO3)cc1	·	·	0.0%	·	21.5
CC(=O)C1=C(C)NC(SCC(=O)c2ccc(F)cc2)=C(C#N)C1CC(C)C (stereo not given)	i	22.9%	14.1µM*	-17.0%	-8.1
CCN1CCN(C(=O)Nc2cccc3ccccc23)CC1	·	-1.5%	-8.1%	·	47.8
SMILES	Vaccinia mCherry	LmPK inhibitor	TbPYK inhibitor	Vaccinia Venus	HCMV inh
Cc1ccc2nsnc2c1N(S(C)(=O)=O)S(C)(=O)=O	·	-13.3%	-18.8%	-28.9%	-9.8
Cc1nnc(SCCN2C(=O)c3ccccc3C2=O)[nH]c1=O	·	5.1%	4.4%	-14.5%	-9.4
COc1ccc(-c2noc(CNC(=O)c3ccco3)n2)cc1	-5.9%	·	-6.3%	-11.6%	8.7
O=c1c2ccccc2nc(/C=C/c2cccc(Br)c2)n1CCCO	i	5.6%	-12.2%	-22.6%	-92.1*
CCc1ccc(N(CC(=O)Nc2ccc(NC(C)=O)cc2)S(=O)(=O)c2ccccc2)cc1	-26.1%	-3.0%	1.5%	-27.4%	-61.1*
CC(C)COc1ccc(CN=C(N)N=C(N)N)cc1Cl	·	-4.8%	2.0%	·	-76.5*
COC(=O)CNS(=O)(=O)c1ccc(C)cc1	-7.6%	4.9%	0.1%	-5.2%	7.0
Cc1cc(F)ccc1S(=O)(=O)Nc1ccccc1C(=O)NC1CCN(Cc2ccccc2)CC1	?	·	-2.1%	10µM*	-10.9
C[N+]1(C)CC[C@H](OC(=O)[C@@](O)(c2ccccc2)C2CCCC2)C1	-21.5%	-8.3%	2.5%	-16.7%	-0.1
COc1ccc(F)cc1S(=O)(=O)n1nc(C)cc1C	-2.7%	-5.8%	-1.6%	-12.2%	18.7
NC(=S)n1[nH]c(-c2ccc([N+](=O)[O-])cc2)c(N=Nc2cccc(Cl)c2)c1=O	-29.4%	2.9%	-3.9%	-25.2%	-101.1*
CCOC(=O)c1cccc(NS(=O)(=O)c2ccc(NC(C)=O)cc2)c1	·	10.9%	·	·	-87.9*
COc1ccc(-n2cccc2C=O)cc1	-13.7%	-3.7%	-5.0%	-6.1%	11.6
Cc1ccc(Nc2c3c(nc4nc(-c5cccs5)nn24)CCCC3)cc1F	11.2µM*	·	-4.8%	?	27.0
Cn1c(CNc2ccc(F)cc2)nnc1SCC(=O)NNC(=O)Cc1ccccc1	-2.5%	-1.3%	-1.9%	-6.9%	-27.9
Cc1oc(-c2ccccc2Cl)nc1CSCC(=O)N1CCCC1	·	3.5%	14.0%	·	-77.6*
O=S(=O)(c1ccc2ccccc2c1)N1CCC(c2nc(-c3ccncc3)no2)CC1	-26.0%	7.0%	4.4%	-11.4%	-73.4*
O=C(N/C(=C/c1cccs1)C(=O)N1CCCC1)c1ccccc1	5.6%	1.9%	3.7%	10.3%	7.0
Clc1ccc(CSc2nnc(-c3ccncc3)o2)cc1	·	-1.3%	·	·	-70.2*
CC1CN(c2cc3c(cc2F)c(=O)c(C(=O)O)cn3-c2ccc(F)cc2F)CCN1 (stereo not given)	·	·	-3.0%	·	·
COc1cc(/C=C2/CCc3ccccc3C2=O)cc(OC)c1OC	?	-3.1%	1.4%	?	?
CC(C)(C)c1ccc(C(=O)Nc2ccc(CC(=O)O)cc2)o1	i	-6.9%	-1.6%	-6.0%	-74.1*
O=C(Nc1ccc(Nc2ccccc2)cc1)c1cccc(F)c1	·	0.2%	12.0%	·	75.2
CN(C)c1ccc(-c2[nH][nH]c(=O)c2NC(=O)c2ccccn2)cc1	10.7%	·	0.0%	-6.1%	-60.7*
